# Assay outcomes (PubChem BioAssay)
# An excerpt weighted towards active compounds, which were near 19% of everything screened.
# IL-1B inflam inh = inhibitors of inflammasome signaling (IL-1 beta secretion) | actives 4.7% (n = 360,000) | activity change, % at 57.5 µM | THP-1 LPS/ATP IL-1B secretion, AlphaLISA, 16 h; hits give low values | AID 743279; in the data active = activity change below about -50%; inconclusive = mostly about -30% to -49%; also: % is scaled to controls: 0 for no effect and ±100 for the full control effect
#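 Secreted IL-1B measured by AlphaLISA bead assay after 16 h compound exposure of THP-1 cells; compounds (final up to 57.5 uM) added 1 h before LPS (250 ng/mL) and ATP (1.25 mM) stimulation; lower signal means less secretion.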
# ASM inhibitor = blocks human secretory acid sphingomyelinase. P17405. placental ASM, HMU-PC fluorogenic substrate, 60 min. Potency, µM (highest dose often 57.5 µM), without a hit: top-dose activity change, negative = inhibition, usual class: inhibitors. actives 0.006% (n = 340,000). AID 504937; also: potency is read from the fitted curve at half-maximal effect
# Target sequence (P17405 47-631 limits assumed): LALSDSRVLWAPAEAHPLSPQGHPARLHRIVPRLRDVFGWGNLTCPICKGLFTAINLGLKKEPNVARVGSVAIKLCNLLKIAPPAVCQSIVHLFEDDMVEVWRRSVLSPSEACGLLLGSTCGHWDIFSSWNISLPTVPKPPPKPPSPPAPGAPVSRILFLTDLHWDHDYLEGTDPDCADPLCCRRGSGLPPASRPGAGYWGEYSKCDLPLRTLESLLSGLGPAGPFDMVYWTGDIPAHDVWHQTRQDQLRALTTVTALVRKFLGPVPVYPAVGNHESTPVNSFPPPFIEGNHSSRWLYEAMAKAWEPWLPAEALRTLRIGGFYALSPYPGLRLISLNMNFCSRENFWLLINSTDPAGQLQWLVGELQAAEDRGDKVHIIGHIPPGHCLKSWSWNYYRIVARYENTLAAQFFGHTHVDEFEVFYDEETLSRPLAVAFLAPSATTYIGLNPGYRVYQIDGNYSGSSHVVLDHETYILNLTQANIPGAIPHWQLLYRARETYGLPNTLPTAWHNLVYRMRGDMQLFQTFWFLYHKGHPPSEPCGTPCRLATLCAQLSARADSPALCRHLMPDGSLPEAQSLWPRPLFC
#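 Steps: dispense placental human ASM, pin compound, wait 10 min at room temperature, add HMU-PC0 substrate at 9 uM final, incubate 60 min at 37 °C, add stop solution raising pH to 10, read fluorescence.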
# HepG2 tox-1 = kills HepG2 cells in TGF-b inhibitor counter-screen | HepG2 CAGA-GFP viability, ATP luminescence, 18 h | AID 588856 | Potency, µM (doses to about 46.1 µM), without a hit: top-dose activity change, negative = cytotoxicity, hits mostly cytotoxic | actives 0.76% (n = 410,000); also: potency is read from the fitted curve at half-maximal effect
#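 CellTiter-Glo luminescence gave cytotoxicity after 18 hours at 37 degrees C. The cells were HepG2 CAGA-GFP in 1% FBS DMEM, stimulated with 500 pg/mL TGF-beta after compound addition. %Activity was normalised to no-cell wells (complete cell-killing) and DMSO (no toxicity), and curves were fitted and classified.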
# DT40 TDP1 no CPT = qHTS for Inhibitors of human tyrosyl-DNA phosphodiesterase 1 (TDP1): qHTS in cells in absence of CPT | DT40 Tdp1-/- hTDP1 cells, no CPT, ATP luminescence, 48 h | Potency, µM (doses to about 46.2 µM), for the others: top-dose activity change, negative = growth inhibition, actives largely listed as inhibitors | actives 15% (n = 420,000) | AID 686978, 2013; also: potency is read from the fitted curve at half-maximal effect; % is scaled to controls: 0 for no effect and ±100 for the full control effect; nearly all actives have a fitted effect of over 55% in size
#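 A cellular qHTS used chicken DT40 cells lacking endogenous Tdp1 but carrying stably transfected human TDP1. Compounds were applied without camptothecin, and cell growth kinetics were judged by ATP-dependent luminescence after ≥48 hr.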
# TDP1 cell CPT = growth inhibition of DT40 Tdp1-/-;hTDP1 cells with camptothecin (screen for TDP1 inhibitors). chicken DT40 Tdp1-/-;hTDP1 cells + 20 nM CPT, ATP luminescence, 48 h. actives 12% (n = 420,000). Potency, µM (doses to about 46.2 µM), without a hit: at the top dose activity change, negative = growth inhibition, most hits filed as inhibitors; also: potency is read from the fitted curve at half-maximal effect; % is scaled to controls: 0 for no effect and ±100 for the full control effect; nearly all actives have a fitted effect of over 55% in size
#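 Chicken DT40 Tdp1-/- cells stably complemented with human TDP1 were seeded at 400 cells/well in medium containing 20 nM camptothecin, exposed to pin-transferred compounds, and grown at 37 °C for at least 48 hr. Viability was read as ATP luminescence.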
# TGFb SMAD3 inh = TGF-b pathway inhibition; actives 1.2% (n = 410,000); HepG2 CAGA-GFP TGF-b/SMAD3 reporter, GFP fluorescence, 18 h; TGF-beta stimulated, 500 pg/mL final; Potency, µM (top dose mostly 46.1 µM), without a hit: at the top dose activity, negative = inhibition, most hits filed as inhibitors; also: potency is read from the fitted curve at half-maximal effect; % is scaled to controls: 0 for no effect and ±100 for the full control effect; nearly all actives have a fitted effect of over 65% in size
#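 TGF-beta reporter screen: HEPG2 CAGA-GFP, 1% FBS, 500 pg/mL TGF-beta final, 18 h; per-cell GFP summed per well; curves fitted and categorized by class.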
# TGFb confirm = confirmation of TGF-b signaling inhibitors in HepG2 reporter cells | actives 63% (n = 1,600) | shares compounds with TGFb SMAD3 inh | HepG2 CAGA-GFP TGF-b reporter, GFP fluorescence, 18 h; cells stimulated with TGF-beta, 500 pg/mL | Potency, µM (highest dose often 46.1 µM), without a hit: top-dose activity, negative = inhibition, most hits filed as inhibitors; also: potency is read from the fitted curve at half-maximal effect; % is scaled to controls: 0 for no effect and ±100 for the full control effect; nearly all actives have a fitted effect of over 65% in size
# HepG2 tox-2 = counter-screen for TGF-b inhibitors: cytotoxicity in HepG2 cells. shares compounds with TGFb SMAD3 inh. actives 27% (n = 1,600). AID 720535. Potency, µM (top dose mostly 46.1 µM), without a hit: top-dose activity, negative = cytotoxicity, actives largely listed as inhibitors. HepG2 CAGA-GFP viability, ATP luminescence, 18 h; cells stimulated with TGF-beta, 500 pg/mL; also: potency is read from the fitted curve at half-maximal effect; % is scaled to controls: 0 for no effect and ±100 for the full control effect; nearly all actives have a fitted effect of over 70% in size
# CCL64 TGFb inh = orthogonal confirmation of TGF-b inhibitors in CCL64 cells; shares compounds with TGFb SMAD3 inh; CCL64 CAGA-GFP reporter, TGF-b stimulated, GFP fluorescence, 18 h; Potency, µM (doses to about 46.1 µM), inactives show top-dose activity, negative = inhibition, actives largely listed as inhibitors; actives 41% (n = 1,600); also: potency is read from the fitted curve at half-maximal effect; nearly all actives have a fitted effect of over 65% in size
# TGFb COP inh = blocks TGF-b signaling in HepG2 COP reporter. Potency, µM (top dose mostly 46.1 µM), inactives show at the top dose activity, negative = inhibition, hits mostly inhibitors. actives 3% (n = 1,600). shares compounds with TGFb SMAD3 inh. HepG2 COP-GFP TGF-b reporter, GFP fluorescence, 18 h; cells stimulated by added recombinant TGF-beta. AID 720537; also: potency is read from the fitted curve at half-maximal effect; nearly all actives have a fitted effect of over 70% in size
# Starred values were filed as active, the others as inactive; ? = inconclusive; . = no result given. Unless noted, calls follow the shape of the dose curve; as a rule, active = well fitted curve in the direction sought with a large enough effect; inconclusive = small, poorly fitted or top-dose-only effect, or another doubt; inactive = no such curve, though single readings can be large; an effect the other way counts as inactive or inconclusive.
SMILES,IL-1B inflam inh,ASM inhibitor,HepG2 tox-1,DT40 TDP1 no CPT,TDP1 cell CPT,TGFb SMAD3 inh,TGFb confirm,HepG2 tox-2,CCL64 TGFb inh,TGFb COP inh
COc1ccc(CNC(=O)[C@@H]2CC=C[C@@H]3CCN(Cc4ccc(Cl)c(Cl)c4)C(=O)[C@@H]32)cc1,0,-6%,-13%,11µM*,23µM*,16µM*,21µM*,?,?,30%
COc1ccc(OC)c(NC(=O)CCN2CCN(C/C=C/c3ccccc3)CC2)c1,0,1%,4%,?,?,13%,.,.,.,.
c1ccc(Nc2nc(-c3ccncc3)nc3ccccc23)cc1,5,20%,-2%,-19%,-2%,8%,-26%,-28%,-20%,2%
COc1ccc2oc(=Nc3cc(F)ccc3F)c(C(N)=O)cc2c1,-4,2%,-7%,4.6µM*,4.1µM*,8.9µM*,?,0%,-6%,22%
Cc1ccc(C)c(C(=O)N2CCC(C3(c4ccccn4)NC(=O)N(CC4CCCO4)C3=O)CC2)c1 (stereo not drawn),.,.,.,-8%,8%,.,.,.,.,.
COc1ccc(C(=O)Nc2cccc(NC(C)=O)c2)cc1,58,.,-39%,-13%,-3%,-2%,.,.,.,.
Cc1nnc(SC(=O)N2c3ccccc3Sc3ccccc32)s1,-101*,-14%,-104%,10µM*,13µM*,7.1µM*,12µM*,15µM*,3.3µM*,?
Oc1c(C(c2ccc(Cl)cc2Cl)N2CCN(c3ccccc3)CC2)sc2nc(-c3ccco3)nn12 (stereo not drawn),.,.,-84%,?,?,?,.,.,.,.
COc1ccc(NC(=O)c2cccc(N3C(=O)NC4CC3(C)Oc3ccccc34)c2)cc1 (stereo not drawn),-15,0%,-10%,?,?,8%,.,.,.,.
CCCN1C(=O)CC(=O)N=C1SCC(=O)Nc1ccccc1F,7,2%,0%,-1%,-20%,-1%,.,.,.,.
O=C(CN1C2CCCC1CC(NC(=O)C1CCCCC1)C2)Nc1ccccc1C(F)(F)F (stereo not drawn),?,-22%,-13%,15µM*,23µM*,?,18µM*,?,?,-3%
COc1ccc(-c2csc(NC(=O)c3ccccc3NS(=O)(=O)c3ccc(C)cc3)n2)cc1,-21,24%,-44%,15µM*,?,3.5µM*,6.5µM*,9.2µM*,5.2µM*,46%
Cc1ccccc1CS(=O)(=O)c1nnc([C@H](CC(C)C)NC(=O)OC(C)(C)C)o1,-67*,-1%,-90%,2.8µM*,2.2µM*,5µM*,3.7µM*,?,5.8µM*,?
CCCCN(C(=O)Cc1ccc(S(=O)(=O)N2CCOCC2)s1)c1c(N)n(CCCC)c(=O)[nH]c1=O,-4,23%,3%,-9%,0%,?,-12%,1%,15%,6%
CCCCCC(=O)N1C[C@H](O)[C@@H](n2cc(-c3ccc(F)cc3)nn2)C[C@@H]1c1ccc(C)cc1,?,.,-18%,?,?,?,.,.,.,.
Cc1cccc(C)c1-n1nnnc1C(C1CC1)N1CCN(C/C=C/c2ccccc2)CC1 (stereo not drawn),-21,.,-10%,?,?,?,.,.,.,.
COc1cc(/C=N/n2c(SC)nnc(C(C)(C)C)c2=O)ccc1O,6,-3%,-13%,-3%,5%,3.2µM*,?,11%,-5%,2%
CCCCn1c(=O)c2oc3ccccc3c2n(Cc2cccc(C)c2)c1=O,.,.,8%,?,-14%,-4%,.,.,.,.
CCSc1oc(-c2ccccc2)nc1S(=O)(=O)c1ccccc1,-6,-5%,-20%,-15%,-29%,-3%,.,.,.,.
CN(CC(=O)Nc1ccc(Cl)c(C(F)(F)F)c1)C(=O)c1cnccn1,-24,-6%,-4%,?,?,-7%,.,.,.,.
Cc1cc2nc(-c3ccc(F)cc3)c(CC(C)(C)C)n2c(C)c1Br,42,.,-33%,21µM*,26µM*,10µM*,?,?,?,-3%
CN(C)c1ccc(C2CNC(c3ccc(Cl)c([N+](=O)[O-])c3)c3[nH]c4ccccc4c32)cc1 (stereo not drawn),-25,267%,-33%,18µM*,23µM*,8.9µM*,?,-28%,21µM*,18%
Nc1ncnc2c1ncn2C1C=C(CO)C(O)C1O (stereo not drawn),26,1%,10µM*,0.16µM*,0.037µM*,8.9µM*,?,0.13µM*,?,25%
COc1ccccc1NOC(=O)CCOc1ccccc1,-22,-4%,3%,-19%,-8%,-6%,.,.,.,.
Fc1cccc(CCN2C(=S)NC[C@@H]2CC2CCCCC2)c1,?,-7%,-34%,?,?,14µM*,16µM*,-16%,?,-23%
N#Cc1ccc(S(=O)(=O)N2CCC(Oc3cccc(C(F)(F)F)c3)CC2)cc1,.,.,5%,?,?,?,.,.,.,.
c1ccc(-c2cc3nc(NCC4CC4)nc(NCC4CCCCC4)c3s2)cc1,-109*,.,18µM*,2.9µM*,4.6µM*,10µM*,23µM*,7.3µM*,5.2µM*,-36%
